For one assay, the system named is Staphylococcus aureus. The conditions noted are these: Concentration 32 ug.mL-1;; ASSAY_TEST Inhibition of Bacterial Growth; detection method Absorption (OD600); MEDIA CAMHB; plate type 384well; NBS; CORNING #3640; time 18 hr.
Another assay deals with Escherichia coli. The conditions noted are these: Concentration 32 ug.mL-1;; ASSAY_TEST Inhibition of Bacterial Growth; detection method Absorption (OD600); MEDIA CAMHB; plate type 384well; NBS; CORNING #3640; time 18 hr.

Potency and affinity values are given separately.

On to `O=C(Cn1nc2nc(Nc3ccc(F)cc3)ccn2c1=O)N1CCCc2ccccc21`, for which the Inhibition in the assay on Staphylococcus aureus was 5.55%; in the assay with Escherichia coli, -6.76%.
The like results for `COc1cccc(Sc2nc3ccccc3n3c(=O)n(CC(=O)Nc4cccc(C#N)c4)nc23)c1` were, in that order, 2.4% and -6.13%.
The like results for `O=C(CSc1nnc2c(=O)n(-c3ccccc3)ccn12)Nc1cc(F)ccc1F` were, in that order, 5.32% and -13.66%.
In the same order, the values of `Cc1ccc(CNC(=O)CSc2nnc3c4cc(-c5ccc(C)cc5)nn4ccn23)cc1` are 9.17% and 0.59%.
Turning to `CC(=O)c1ccc(NC(=O)Cn2nc3c4cc(-c5ccc(Cl)cc5)nn4ccn3c2=O)cc1`, the figures for the Inhibition in the assay with Staphylococcus aureus and in the assay on Escherichia coli were 8.4% and 0.52%, respectively.
Regarding `Cc1ccc(NC(=O)Cn2nc3c(Oc4ccccc4)nccn3c2=O)c(Cl)c1`, the Inhibition in the assay on Staphylococcus aureus is given as 0.38%; with Escherichia coli, -2.7%.
The like results for `O=C(Cn1nc2ccc(SCc3ccc(Cl)cc3)nn2c1=O)NC1CCCCC1` were, in that order, 0.02% and -9.74%.
As to `COc1ccc(-c2cc3c4nnc(SCC(=O)Nc5cc(Cl)ccc5C)n4ccn3n2)cc1`, the Inhibition in the assay on Staphylococcus aureus is -1.91%; in the assay on Escherichia coli it was -8.79%.
For the compound `CC(C)c1nnc2c(SCC(=O)Nc3ccc4c(c3)OCO4)nc3ccccc3n12`, the Inhibition with Staphylococcus aureus is on record as -0.91%; with Escherichia coli, -6.38%.
In the same order, the values of `CCCn1c(=O)c2ccc(C(=O)NC3CCCCC3)cc2n2c(=O)n(CC#N)nc12` are 0.58% and 2.29%.
In the same order, the values of `CCCCOc1ccc(-c2cc3c4nnc(SCC(=O)Nc5cc(C)ccc5OC)n4ccn3n2)cc1` are -29% and -22.73%.
The like results for `Cc1cc2nn(CC(=O)Nc3ccc(F)c(F)c3)c(=O)n2c(Nc2ccc(F)c(C)c2)n1` were, in that order, 9.7% and -3.91%.
Consider `Cc1nnc2ccc(S(=O)(=O)N(Cc3ccccc3F)c3cccc(F)c3)cn12`, for which the Inhibition was 9.15% in the assay on Staphylococcus aureus and -8.44% in the assay on Escherichia coli.
In the same order, the values of `CCOC(=O)c1ccccc1NC(=O)Cn1nc2c(Oc3ccccc3)nccn2c1=O` are 12.16% and 1.14%.
`CCc1ccccc1Sc1nccn2c(=O)n(CC(=O)Nc3c(C)cccc3C)nc12`: the Inhibition in the assay on Staphylococcus aureus came to 13.44%; in the assay with Escherichia coli, 0%.
In the same order, the values of `CCc1nnc2c(S(=O)(=O)N(Cc3ccccc3F)c3ccc(F)cc3)cccn12` are 1.79% and -1.76%.
In the same order, the values of `CCOC(=O)c1ccccc1NC(=O)Cn1nc2ccc(C(=O)Nc3ccc(OC)cc3)cn2c1=O` are 0.2% and -8.03%.
The like results for `O=C(CSc1nnc2c(=O)n(-c3ccc(F)cc3)ccn12)NCC1CCCO1` (centres undefined) were, in that order, 0% and -8.97%.
With `COc1cccc(Sc2nc3ccccc3n3c(=O)n(CC(=O)N4CCCc5ccccc54)nc23)c1`, the Inhibition in the assay with Staphylococcus aureus was -3.45%; in the assay with Escherichia coli, -7.6%.
In the same order, the values of `COc1cccc(-n2ccn3c(SCC(=O)Nc4cc(F)ccc4F)nnc3c2=O)c1` are 11.04% and -6.25%.
The like results for `Cc1nnc2ccc(S(=O)(=O)N(Cc3cc(F)cc(F)c3)c3ccccc3)cn12` were, in that order, 12.61% and -1.77%.
The like results for `O=C(NCc1ccccc1)c1ccc2nn(CC(=O)N3CCN(c4ccc(F)cc4)CC3)c(=O)n2c1` were, in that order, 4.28% and -2.47%.
Take `O=C(CSc1nnc2c(=O)n(-c3ccc(Br)cc3)ccn12)Nc1cccc(Cl)c1`: the values for the Inhibition in the assay on Staphylococcus aureus and in the assay with Escherichia coli were 2.58% and -6.43%, respectively.
For the compound `O=C(Cn1nc2c(Sc3ccccc3)nccn2c1=O)Nc1cccc(Cl)c1F`, the Inhibition in the assay with Staphylococcus aureus is 9.57%; in the assay on Escherichia coli it was -0.62%.
In the same order, the values of `CCOc1ccc(-n2ccn3c(SCC(=O)c4ccc(C)cc4C)nnc3c2=O)cc1` are 6.78% and -6.14%.
In the same order, the values of `Cc1cc2nn(CC(=O)Nc3ccc(F)c(F)c3)c(=O)n2c(Nc2ccc(C)c(F)c2)n1` are 7.73% and -3.04%.
For `C=Cc1ccc(CN(c2ccc(C(C)C)cc2)S(=O)(=O)c2cccn3cnnc23)cc1`, the Inhibition with Staphylococcus aureus is on record as 7.94%; in the assay on Escherichia coli, 0.1%.
In the same order, the values of `O=C(Cn1nc2c(Oc3ccccc3)nccn2c1=O)Nc1ccc2c(c1)OCCO2` are 7.17% and 2.24%.
In the same order, the values of `COc1cccc(Sc2nc3ccccc3n3c(=O)n(CC(=O)Nc4cccc(F)c4)nc23)c1` are 3.13% and -1.66%.
As to `CCOc1ccc(NC(=O)Cn2nc3c4cc(-c5ccc(C)cc5)nn4ccn3c2=O)cc1`, the results for the Inhibition with Staphylococcus aureus and in the assay with Escherichia coli were 9.82% and 2.19%, respectively.
As for `Cc1cc(C)c(NC(=O)Cn2nc3ccc(SCc4ccc(Cl)cc4)nn3c2=O)c(C)c1`, the results for the Inhibition in the assay with Staphylococcus aureus and in the assay with Escherichia coli were -5.02% and -8.63%, respectively.
The like results for `CCC(Sc1nnc2c(=O)n(-c3cccc(OC)c3)ccn12)C(=O)Nc1cc(OC)cc(OC)c1` (centres undefined) were, in that order, 13.02% and -6.26%.

These data come from ChEMBL document CHEMBL4513146, “CO-ADD screening of Karazin Kharkiv National University (Ukraine) compounds”.
